# Measurements taken from PubChem BioAssay (NCI).
# Values joined by “and” are separate entries in the source; they are usually repeats but may differ in a detail not shown here. Identical values can stand only once. Compounds without any hit were thinned out: in the full panel of roughly 83,000, 20% have a hit.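 Results are percent growth after 48 hours of single-concentration exposure. 100 means growth as in untreated cells, lower positive values show inhibition; negative values down to -100 show cell death.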 Active and inactive are the calls of the source. How the source made its calls: active means growth percent below 10; inactive means the rest.
# System: OVCAR-8 ovarian
# Test: NCI-60 one-dose screen, 48 h (100 = growth as untreated, 0 = no growth, -100 = all killed)
# Conditions: 10 µM unless noted
row,Compound,growth
1,O=C(Cc1cccc2ccccc12)N/N=C/c1ccc2c(c1)CCC2,72.3% (inactive)
2,CC1=C(/C=C/C(C)=C/C=C/C(C)=C/C(=O)O)C(C)(C)CCC1,87% (inactive) and 89.2% (inactive)
3,O=C(Nc1ccc(Br)cc1)c1cc(Br)ccc1O,22.5% (inactive) and 20.5% (inactive)
4,Cc1cc(-c2ccc(NS(=O)(=O)c3ccccc3)c(C)c2)ccc1NS(=O)(=O)c1ccccc1,85.4% (inactive) and 95.8% (inactive)
5,O=C(CCl)c1ccc2c(c1)Nc1ccccc1S2,95.1% (inactive) and 88.7% (inactive)
6,CC1CCCc2sc3nc(NNC(=O)c4cnccn4)n(-c4ccccc4)c(=O)c3c21 (stereo not drawn),12% (inactive) and 9.28% (active)
7,Cc1cc(O)c(C(C)C)cc1N,99.3% (inactive) and 106% (inactive)
8,COc1ccc2cc3[n+](cc2c1OC)CCc1cc2c(cc1-3)OCO2,44.8% (inactive)
9,COc1c(/C(C)=N/N=c2sc(C(C)=O)nn2-c2ccc(Cl)cc2)c(Oc2ccccc2)c(OC)c2occc12,102% (inactive)
10,OC(COc1cccc2ccccc12)CN1CCN(c2ccc(Cl)cc2)CC1 (stereo not drawn),79.8% (inactive) and 87.1% (inactive)
11,CNc1ccc2nc3ccc(=[N+](C)C)cc-3sc2c1,-15.7% (active) and -26.8% (active)
12,CC1=NN(c2ccccc2)C(=O)C1C(=O)c1ccccc1 (stereo not drawn),88.4% (inactive)
13,OCCN1CCN(CCO)CC1,101% (inactive) and 97.4% (inactive)
14,CC1=CCC2CC1C2(C)C (stereo not drawn),97.7% (inactive) and 95.8% (inactive)
15,COc1cc(/C=N/Nc2nc3c([nH]2)c(=O)n(C)c(=O)n3C)ccc1O,103% (inactive) and 108% (inactive)
16,S=C(S)N1CCCC1,106% (inactive) and 94.1% (inactive)
17,CC(=O)Oc1cc(C(=O)O)cc(OC(C)=O)c1OC(C)=O,103% (inactive) and 99.9% (inactive)

row,Compound,growth
1,CCN(CC)C(=O)c1cccnc1,98.8% (inactive)
2,O=C(Nc1cccc(Cl)c1)c1cc2ccccc2cc1O,11.2% (inactive) and 8.75% (active)
3,Cn1c(SSc2ccc(-c3cccnc3)n2C)ccc1-c1cccnc1,97.4% (inactive) and 103% (inactive)
4,CN1CCN(CCC=C2c3ccccc3Sc3ccc(S(=O)(=O)N(C)C)cc32)CC1,83.8% (inactive) and 95.7% (inactive)
5,Oc1c(Cl)cc(Cl)cc1Sc1cc(Cl)cc(Cl)c1O,31.7% (inactive) and 2.65% (active) and 71.7% (inactive)
6,Cn1c(=O)n(-c2ccc(C(C)(C)C#N)cc2)c2c3cc(-c4cnc5ccccc5c4)ccc3ncc21,1.15% (active) and -10.2% (active)
7,O=C(N/N=C/c1ccccc1)N/N=C/c1ccccc1,103% (inactive) and 107% (inactive)
8,COc1ccc(-c2cn[nH]c2-c2cc(OC)c(OC)c(OC)c2)cc1N,21.3% (inactive) and 12.9% (inactive)
9,C1CCCCNCCC1,110% (inactive)
10,COc1ccccc1C(C)=O,105% (inactive) and 96.7% (inactive)
11,NS(=O)(=O)c1cc2c(cc1Cl)NC(C(Cl)Cl)NS2(=O)=O (stereo not drawn),99.2% (inactive) and 95.3% (inactive)
12,O=C(Oc1cccc(OC(=O)c2ccccc2)c1)c1ccccc1,110% (inactive)
13,CC1(c2ccc3ccccc3c2)CCC(=O)O1 (stereo not drawn),101% (inactive)
14,CC1=C(/C=C/C(C)=C/C=C/C(C)=C/C=N/NC(=S)NC(=S)N/N=C/C=C(C)/C=C/C=C(C)/C=C/C2=C(C)CCCC2(C)C)C(C)(C)CCC1,-12.5% (active) and -74.8% (active)
15,CCCCOc1cc(C(=O)NCCN(CC)CC)c2ccccc2n1,92.9% (inactive) and 81.8% (inactive)
16,COc1cc2c(c(OC)c1OC)-c1ccc(OC)c(=O)cc1[C@@H](NC(C)=O)CC2,10.3% (inactive) and 14.4% (inactive)
17,CN1CCN(c2ccc3nc(-c4c(N)c5c(F)cccc5[nH]c4=O)[nH]c3c2)CC1,35.4% (inactive) and 28.2% (inactive)

# System: OVCAR-5 ovarian
# Test: as above
# Conditions: 10 µM unless noted
row,Compound,growth
1,O=[N+]([O-])c1ccccc1/C=N\Nc1ccccc1,91.1% (inactive) and 89.2% (inactive)
2,CCN(CC)CCNc1cc(-c2cccc(OC(F)(F)F)c2)nc2ccc(N3CCCC3)cc12,50.6% (inactive) and 5.44% (active) and 34.6% (inactive)
3,CC(=O)Nc1cc(S(=O)(=O)O)cc2cc(S(=O)(=O)O)c(N=Nc3ccccc3)c(O)c12,122% (inactive) and 113% (inactive)
4,CC(C)CNC(=O)c1ccccc1C(=O)NC1(C(=O)NCC(C)C)CCCC1,98.6% (inactive) and 98.3% (inactive)
5,COc1cc2nc(N3CCN(C(=O)C4COc5ccccc5O4)CC3)nc(N)c2cc1OC (stereo not drawn),127% (inactive) and 112% (inactive) and 96.7% (inactive)
6,O=C(Cc1cccc2ccccc12)N/N=C/c1ccc2c(c1)CCC2,80.9% (inactive)
7,CC1=C(/C=C/C(C)=C/C=C/C(C)=C/C(=O)O)C(C)(C)CCC1,120% (inactive) and 110% (inactive)
8,O=C(Nc1ccc(Br)cc1)c1cc(Br)ccc1O,30.4% (inactive) and 17.4% (inactive)
9,Cc1cc(-c2ccc(NS(=O)(=O)c3ccccc3)c(C)c2)ccc1NS(=O)(=O)c1ccccc1,126% (inactive) and 111% (inactive)
10,O=C(CCl)c1ccc2c(c1)Nc1ccccc1S2,105% (inactive) and 117% (inactive)
11,CC1CCCc2sc3nc(NNC(=O)c4cnccn4)n(-c4ccccc4)c(=O)c3c21 (stereo not drawn),29.6% (inactive) and 36.6% (inactive)
12,Cc1cc(O)c(C(C)C)cc1N,101% (inactive) and 103% (inactive)
13,COc1ccc2cc3[n+](cc2c1OC)CCc1cc2c(cc1-3)OCO2,70.5% (inactive)
14,COc1c(/C(C)=N/N=c2sc(C(C)=O)nn2-c2ccc(Cl)cc2)c(Oc2ccccc2)c(OC)c2occc12,104% (inactive) and 97.7% (inactive)
15,OC(COc1cccc2ccccc12)CN1CCN(c2ccc(Cl)cc2)CC1 (stereo not drawn),84.1% (inactive) and 87.3% (inactive)
16,CNc1ccc2nc3ccc(=[N+](C)C)cc-3sc2c1,-8.49% (active) and -6.9% (active)
17,CC1=NN(c2ccccc2)C(=O)C1C(=O)c1ccccc1 (stereo not drawn),120% (inactive)
18,OCCN1CCN(CCO)CC1,111% (inactive) and 91.2% (inactive) and 105% (inactive)
19,CC1=CCC2CC1C2(C)C (stereo not drawn),80.1% (inactive) and 74.2% (inactive)
20,COc1cc(/C=N/Nc2nc3c([nH]2)c(=O)n(C)c(=O)n3C)ccc1O,107% (inactive) and 111% (inactive)

row,Compound,growth
1,S=C(S)N1CCCC1,112% (inactive) and 113% (inactive)
2,CC(=O)Oc1cc(C(=O)O)cc(OC(C)=O)c1OC(C)=O,117% (inactive) and 94.9% (inactive)
3,CCN(CC)C(=O)c1cccnc1,99.4% (inactive)
4,O=C(Nc1cccc(Cl)c1)c1cc2ccccc2cc1O,97.2% (inactive) and 56.4% (inactive)
5,Cn1c(SSc2ccc(-c3cccnc3)n2C)ccc1-c1cccnc1,141% (inactive) and 115% (inactive)
6,CN1CCN(CCC=C2c3ccccc3Sc3ccc(S(=O)(=O)N(C)C)cc32)CC1,80.1% (inactive)
7,Oc1c(Cl)cc(Cl)cc1Sc1cc(Cl)cc(Cl)c1O,49.9% (inactive) and 102% (inactive)
8,Cn1c(=O)n(-c2ccc(C(C)(C)C#N)cc2)c2c3cc(-c4cnc5ccccc5c4)ccc3ncc21,10.4% (inactive) and 19.4% (inactive)
9,O=C(N/N=C/c1ccccc1)N/N=C/c1ccccc1,109% (inactive) and 105% (inactive)
10,COc1ccc(-c2cn[nH]c2-c2cc(OC)c(OC)c(OC)c2)cc1N,46% (inactive) and 48.7% (inactive)
11,C1CCCCNCCC1,106% (inactive)
12,COc1ccccc1C(C)=O,117% (inactive) and 106% (inactive)
13,NS(=O)(=O)c1cc2c(cc1Cl)NC(C(Cl)Cl)NS2(=O)=O (stereo not drawn),96.6% (inactive)
14,O=C(Oc1cccc(OC(=O)c2ccccc2)c1)c1ccccc1,92.7% (inactive) and 102% (inactive)
15,CC1(c2ccc3ccccc3c2)CCC(=O)O1 (stereo not drawn),102% (inactive)
16,CC1=C(/C=C/C(C)=C/C=C/C(C)=C/C=N/NC(=S)NC(=S)N/N=C/C=C(C)/C=C/C=C(C)/C=C/C2=C(C)CCCC2(C)C)C(C)(C)CCC1,-48.3% (active) and -77.7% (active)
17,CCCCOc1cc(C(=O)NCCN(CC)CC)c2ccccc2n1,91.4% (inactive) and 97.6% (inactive)
18,COc1cc2c(c(OC)c1OC)-c1ccc(OC)c(=O)cc1[C@@H](NC(C)=O)CC2,47.5% (inactive) and 20.8% (inactive) and 31.2% (inactive)
19,CN1CCN(c2ccc3nc(-c4c(N)c5c(F)cccc5[nH]c4=O)[nH]c3c2)CC1,56.1% (inactive) and 61.3% (inactive)
